An excerpt weighted towards active compounds, which were near 11% of everything screened.
PNC assembly inh: blocks assembly of the perinucleolar compartment | AID 2417 | 3.1% of 140,000 active | PC3M PTB-GFP, PNC prevalence imaging, 16 h; stronger effect = lower value | activity change (PNC), negative = inhibition, % at 10 µM;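 active means readout at or below -70, meaning at least 70% loss of cells showing the perinucleolar compartment, a nuclear body marking cancer cells; inconclusive means readout between -30 and a set limit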;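 further: plate controls were DMSO wells for no effect and camptothecin positive control wells for full effect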
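Read-out is percentage of cells bearing a perinucleolar compartment, from automated 20x imaging of fixed, Hoechst-stained PC3M PTB-GFP cells. Cells were seeded 4 h, then exposed 16 h to compound (23 nl of library stock) in duplicate plates.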
IMPase inh: cell-permeable inhibitors of inositol monophosphatase (IMPase) | CHO-M1 cells, IP1 accumulation, HTRF TR-FRET ratio | 120,000 tested, under 10 active | P97697 | AID 901 | inhibition (IP1 accumulation), % at 46.1 µM; active means well fitted curve in the direction sought with a large enough effect in the signal ratio, not every such curve was filed as active; inconclusive means small, poorly fitted or top-dose-only effect, or a change in a side signal; inactive means no such curve, though single readings can be large or run the other way; the % refers to the signal ratio;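 further: cells stimulated with carbachol in lithium chloride buffer; plate controls were DMSO basal wells for no effect and reference inhibitor wells for full effect; higher means more IMPase inhibition seen as more IP1 and lower FRET ratio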
Target sequence (P97697 whole entry, looked up): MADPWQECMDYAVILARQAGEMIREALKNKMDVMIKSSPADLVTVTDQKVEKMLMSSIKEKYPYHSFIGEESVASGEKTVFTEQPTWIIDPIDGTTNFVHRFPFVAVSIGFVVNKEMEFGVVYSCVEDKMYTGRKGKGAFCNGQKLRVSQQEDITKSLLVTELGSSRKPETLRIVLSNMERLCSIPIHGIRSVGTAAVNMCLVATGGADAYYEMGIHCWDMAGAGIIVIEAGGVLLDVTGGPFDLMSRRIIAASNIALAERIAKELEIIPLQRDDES
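Cellular IMPase inhibition is scored as a rise in cytosolic IP1, detected by competitive TR-FRET between d2-labelled IP1 and a europium anti-IP1 antibody. M1-expressing CHO cells were stimulated with carbachol for 30 min at 37C, with lithium (50 mM LiCl) present in the buffer.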
ALDH1A1 inh: ALDH1A1 (human) enzyme inhibition; P00352; Purified ALDH1A1, NADH fluorescence, propionaldehyde substrate; Potency, µM (series often up to 75.3 µM), inactives show top-dose activity, negative = inhibition, usual class: inhibitors; 7.3% of 220,000 active; AID 1030;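 further: potency means the concentration at half of the fitted maximal effect; plate controls were no enzyme wells and a reference inhibitor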
NPSR antag: neuropeptide S receptor (human) antagonism, cAMP; AID 1461; Q6W5P4; Potency, µM (highest dose often 38.3 µM), for the others: top-dose activity change, negative = inhibition, most hits filed as inhibitors; CHO-NPSR cells, cAMP TR-FRET, antagonist mode; 1% of 220,000 active; active means well fitted curve in the direction sought with a large enough effect; inconclusive means small, poorly fitted or top-dose-only effect, or another doubt; inactive means no such curve, though single readings can be large; an effect the other way counts as inactive or inconclusive; further: potency means the concentration at half of the fitted maximal effect; nearly all actives have a fitted effect of over 50% in size
IMPase Li inh: membrane-permeable IMPase blocker, potentiated with lithium; Potency, µM (series often up to 59.4 µM), for the others: at the top dose activity, negative = IMPase inhibition, usual class: inhibitors; 0.35% of 210,000 active; AID 1457; CHO-M1 cells, IP1 TR-FRET (IP-One), carbachol + lithium; active means well fitted curve in the direction sought with a large enough effect; inconclusive means small, poorly fitted or top-dose-only effect, or another doubt; inactive means no such curve, though single readings can be large; an effect the other way counts as inactive or inconclusive;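 further: IP1 builds up when IMPase is blocked and the TR-FRET signal falls; potency means the concentration at half of the fitted maximal effect; plate controls were basal vehicle for no effect and high inhibitor control for full effect; nearly all actives have a fitted effect of over 50% in size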
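IP1 accumulation measured by competitive TR-FRET in lysed CHO-M1 cells after 30 min compound exposure at 37C, with a small lithium addition to potentiate weak responses. Hill-equation AC50 from ratio and donor-channel data.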
HPGD inh: HPGD (human) dehydrogenase inhibition | P15428 | purified HPGD, NADH fluorescence kinetic, PGE2 substrate | Potency, µM, without a hit: at the highest dose activity change, negative = inhibition, actives largely listed as inhibitors | 4.3% of 150,000 active; further: potency means the concentration at half of the fitted maximal effect
Target sequence (P15428 whole entry, looked up): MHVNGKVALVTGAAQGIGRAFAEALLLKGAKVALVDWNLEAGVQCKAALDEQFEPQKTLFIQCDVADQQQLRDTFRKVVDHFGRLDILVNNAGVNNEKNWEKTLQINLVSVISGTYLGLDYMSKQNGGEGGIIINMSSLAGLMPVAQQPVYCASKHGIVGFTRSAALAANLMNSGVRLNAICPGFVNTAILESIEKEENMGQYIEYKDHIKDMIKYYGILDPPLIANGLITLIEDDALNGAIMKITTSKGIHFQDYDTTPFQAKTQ
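NADH formation kinetics: reaction with 30 uM PGE2 and 1 mM NAD+ (final), 20 nM enzyme, Tris-HCl pH 8 with Tween 20, after 15 min compound preincubation at room temperature. Fluorescence change, last versus first of five reads.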
An asterisk follows results filed as active; u = inconclusive; x = no result shown; ! = a repeat was not active; [ ] = another dose, or the depositor's remark. Unless noted, the call rests on the fitted dose curve; in most records, active means well fitted inhibition curve with a large enough effect (not every such curve was filed as active); inconclusive means small, poorly fitted or top-dose-only effect, or another doubt; inactive means no such curve, though single readings can be large or run the other way. Unless noted, on the % scale 0 is the no-effect control and ±100 the full control effect.

SMILES | PNC assembly inh | IMPase inh | ALDH1A1 inh | NPSR antag | IMPase Li inh | HPGD inh
CCCS(=O)(=O)NCCc1cc2cc(C)c(C)cc2[nH]c1=O | -100* | -5 | 1% | 2%[46.1 µM] | 4% | -23%
O=C(CSc1ncn[nH]1)Nc1ncc(C(F)(F)F)cc1Cl | x | x | -5% | 7% | -1% | x
CCOC(=O)c1c(NCC2CCCO2)c2ccccc2[nH]c1=O (configuration not stated) | 26 | 0 | 16µM* | -15%[46.1 µM] | 21%[38.3 µM] | -15%
C[C@@H](C(=O)NCC1CC1)[C@H]1C[C@]1(C)[C@H](NC(=O)OCc1ccccc1)c1ccccc1 | -1 | x | 18µM* | -16% | 10% | -9%
CCn1c(SCC(=O)NCCc2ccccc2)nc2c(c1=O)SC(C)C2 (configuration not stated) | u | 9 | u | 2%[46.1 µM] | 33%[38.3 µM] | -22%
O=C(NC(=S)Nc1ccc2c(c1)OCCO2)c1cccc2ccccc12 | -8 | x | 13µM* | -27% | 3% | -19%
COc1ccc(S(=O)(=O)Nc2c(C)nc3nc(C)[nH]n3c2=O)cc1 | x | -6 | x | x | x | x
C=C[C@](C)(O)CCC1C(=C)CC(OC(C)=O)C2C(C)(C)CCCC12C (some centres not stated) | x | x | 2% | x | -6% | -24%
COC(=O)c1c(-c2ccco2)csc1NC(=O)C1CC=CCC1C(=O)O (configuration not stated) | -29 | u | 13µM* | -22%[46.1 µM] | x | x
CCOC(=O)N/N=C/c1ccc(OCCSc2ccc(Cl)cc2)c(OC)c1 | -4 | x | 9% | -31% | 14% | -24%
O=c1cc(-c2ccccc2)oc2cc(O)c(O)c(O)c12 | x | 7 | 15µM*! | x | 12% | 28µM*
COC(=O)c1sccc1NC(=S)N1CCCC(C)C1 (configuration not stated) | u | u | u | -9%[46.1 µM] | 34%[38.3 µM] | -7%
COc1ccc(Oc2coc3c(CN4CCOCC4)c(O)ccc3c2=O)cc1 | -13 | 3 | u | 10%[46.1 µM] | 40%[38.3 µM] | u
COc1ccc(-c2c(C#N)c(SCC(=O)Nc3cccc(Cl)c3)nc(C)c2C(=O)Nc2ccccc2)cc1OC | x | 4 | x | x | x | x
Cc1cc(C)nc(N/N=C/c2ccco2)n1 | -110* | -2 | 4% | -7%[46.1 µM] | 27%[38.3 µM] | -3%
Cc1ccc(N2C(=O)CC(Sc3cccs3)C2=O)cc1 (configuration not stated) | x | x | 2.2µM* | -33% | x | x
COc1ccc(N2C(=O)[C@@H]3[C@H](C2=O)[C@H]2c4ccccc4C=CN2[C@@H]3C(C)=O)cc1 | 34 | x | 32µM* | -10% | 3% | u
CCOC(=O)c1ccc(N2C(=O)c3n[nH]c(C)c3C2c2ccc(OC)cc2OC)cc1 (configuration not stated) | -119* | 13 | -5% | -33% | 17% | -29%
c1cc(CNCC2CCCO2)ccn1 (configuration not stated) | x | x | 3% | 13% | -1% | x
c1ccc(Cn2nnnc2C(c2cccs2)N2CCCCCC2)cc1 (configuration not stated) | 15 | 5 | 14µM* | -17%[46.1 µM] | 8% | 4%
c1ccc(-c2nnc(CSc3nnc(-c4cccs4)o3)o2)cc1 | 24 | -7 | u | -21%[46.1 µM] | 5%[38.3 µM] | 16µM*
O=C(CC1(O)C(=O)Nc2ccccc21)c1ccccc1O (configuration not stated) | u | 5 | -12% | u | -3%[38.3 µM] | -8%
CC1Cc2ccccc2N1C(=O)CSc1nnc(CNc2ccccc2)o1 (configuration not stated) | u | 0 | 25µM* | -5%[46.1 µM] | -3% | -4%
COc1cc(-c2nc3cnccn3c2Nc2ccc(C)cc2)ccc1O | -24 | 2 | u | u | 12%[38.3 µM] | u
CCn1c(=O)[nH]c2ccccc21 | x | -5 | 1% | x | -3% | 0%
SMILES | PNC assembly inh | IMPase inh | ALDH1A1 inh | NPSR antag | IMPase Li inh | HPGD inh
Cc1ccc(C)c(S(=O)(=O)N2CCC(c3nc4c(nnn4Cc4ccc(F)cc4)c(=O)[nH]3)CC2)c1 | -20 | 2 | -10% | u | -16%[38.3 µM] | 13µM*
COc1ccc(-n2c(Cn3nc(C(F)(F)F)cc3C)n[nH]c2=S)cc1 | 4 | x | 10% | 6% | 5% | -2%
Nc1c(C(=O)Nc2ccccc2Br)sc2nc(-c3cccs3)ccc12 | x | -5 | x | x | x | x
C/C(=N\N=c1/scc(C)n1Cc1ccco1)c1cccc([N+](=O)[O-])c1 | -19 | 15 | -10% | -18%[46.1 µM] | 13% | -13%
COc1ccc(OCc2cnc(Cl)s2)cc1 | 17 | 5 | -10% | 3%[46.1 µM] | -11%[38.3 µM] | -28%
CNC(=S)N1N=C(c2ccc(C)cc2)CC1c1ccc(Br)cc1 (configuration not stated) | -24 | -3 | -3% | u | 5%[38.3 µM] | -10%
Cn1c(=O)c2c(ncn2CC(=O)N2CCCc3ccccc32)n(C)c1=O | u | -9 | -4% | -5%[46.1 µM] | -3%[38.3 µM] | -10%
Cc1ccc2[nH]c(=O)c(C(c3nnnn3CC3CCCO3)N3CCCc4ccccc43)cc2c1 (configuration not stated) | u | 8 | 13µM* | -11%[7.67 µM] | -6%[38.3 µM] | -9%
O=C(Nc1nnc(C2CC2)s1)c1n[nH]c(=O)c2ccccc12 | x | x | x | 4%[7.67 µM] | x | x
Cc1cccn2cc(CNC(=O)c3ccc(Br)o3)nc12 | x | x | -7% | -3% | 6% | x
Cc1ccc(C(=O)Oc2cccc(NC(=O)c3ccco3)c2)cc1S(=O)(=O)N1CCC(C)CC1 | 19 | -3 | -2% | -26%[46.1 µM] | 30%[38.3 µM] | -17%
Cc1ccc(/C=C/C(=O)NCC2COc3ccccc3O2)o1 (configuration not stated) | x | x | 6.3µM* | -10% | -8% | x
COC(=O)c1cc(S(=O)(=O)N2CCC(C)CC2)ccc1F | 10 | -7 | 28µM* | -4%[46.1 µM] | 37%[38.3 µM] | u
CC(=O)Nc1ccc(SCC(=O)N(C)C2CCS(=O)(=O)C2)cc1 (configuration not stated) | x | x | 4% | 14% | -1% | x
COCCNCCCCOc1ccc(C)cc1[N+](=O)[O-] | u | x | 2.8µM* | 26% | 2% | -8%
O=[N+]([O-])c1ccc(N2CCCCC2)cn1 | x | x | 1% | 1% | 15% | x
COc1ccc2c(c1)sc(=N)n2C | x | x | 20µM* | 25% | -1% | x
COC(=O)c1sccc1NC(=S)N(C)C1CCCCC1 | x | x | 0.35µM* | -47% | 7% | x
N#C/C(=C\c1cccc([N+](=O)[O-])c1)c1nnc2n1CCCCC2 | 32 | x | 20µM* | 7% | 10% | 32µM*

Screens (PubChem)
